Measured values reported in PubChem BioAssay (Tox21).
Records with an inconclusive call do not appear. Active and inactive are the calls of the source. The call rests on the fitted dose curve; in most records, active means well fitted curve in the direction sought with a large enough effect in the repeat runs; inconclusive means weak or mixed curves; inactive means no such curve, though single readings can be large; an effect the other way counts as inactive or inconclusive.

Tests used:
[1] = qHTS assay to test for compound auto fluorescence at 535 nm (green) in HEK293 cells (AID 720680)
[2] = qHTS assay to test for compound auto fluorescence at 460 nm (blue) in HEK293 cell free culture (AID 720681)
Outline: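 Test compounds were pinned into cell-free culture medium (DMEM with 10% FBS) and fluorescence was read directly at Ex/Em 405/460 nm. Signals were expressed as fluorescence equivalents of triamterene, with DMSO vehicle as control.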

[3] = qHTS assay to test for compound auto fluorescence at 535 nm (green) in HEK293 cell free culture (AID 720682)
Outline: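 Using fluorescein as calibrant, autofluorescence was quantified at 485/535 nm in cell-free DMEM containing 10% FBS after pintool addition of compound or vehicle.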

[4] = qHTS assay to test for compound auto fluorescence at 590 nm (red) in HEK293 cell free culture (AID 720683)
Outline: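 Tox21 10K library compounds were pinned into cell-free DMEM with 10% FBS and fluorescence was read at excitation 540 nm. Activity is expressed as Rose Bengal sodium equivalency.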

[5] = qHTS assay to test for compound auto fluorescence at 590 nm (red) in HepG2 cell free culture (AID 720684)
Outline: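 Readout: intrinsic compound fluorescence at 590 nm emission after 540 nm excitation, scaled to Rose Bengal sodium. Matrix was cell-free MEM with 10% FBS; DMSO vehicle wells served as control.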

[6] = qHTS assay to test for compound auto fluorescence at 460 nm (blue) in HepG2 cell free culture (AID 720685)
Outline: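 Cell-free plates of MEM plus 10% FBS received 23 nL compound or DMSO vehicle; blue-channel (405/460 nm) intensity scored against triamterene as reference fluorophore.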

[7] = qHTS assay to test for compound auto fluorescence at 535 nm (green) in HepG2 cell free culture (AID 720686)
[8] = qHTS assay to test for compound auto fluorescence at 460 nm (blue) in HepG2 cells (AID 720687)
Outline: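 Cells (2,000/well in MEM with 10% FBS) attached overnight at 37 C, then were exposed to compound or DMSO for 1 hr at 37 C, 5% CO2. Fluorescence read at Ex/Em 405/460 nm, expressed as triamterene-equivalent signal.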

[9] = qHTS assay to identify small molecule antagonists of the glucocorticoid receptor (GR) signaling pathway - cell viability counter screen (AID 720693); further: nearly all actives have a fitted effect of over 55% in size; further: potency means the concentration at half of the fitted maximal effect
[10] = qHTS assay for identifying genotoxic compounds that show differential cytotoxicity against isogenic chicken DT40 cell lines with known DNA damage response pathways - wild type cell line (AID 743012); further: nearly all actives have a fitted effect of over 60% in size; further: potency means the concentration at half of the fitted maximal effect
Outline: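 Viability by ATP luminescence (CellTiter-Glo, 30 min RT) after 40 h compound treatment at 37 C/5% CO2, using 300 parental DNA repair-proficient DT40 cells per well.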

[11] = qHTS assay for identifying genotoxic compounds that show differential cytotoxicity against isogenic chicken DT40 cell lines with known DNA damage response pathways - Rev3 mutant cell line (AID 743014); further: nearly all actives have a fitted effect of over 55% in size; further: potency means the concentration at half of the fitted maximal effect
[12] = qHTS assay for identifying genotoxic compounds that show differential cytotoxicity against isogenic chicken DT40 cell lines with known DNA damage response pathways - Rad54/Ku70 mutant cell line (AID 743015); further: nearly all actives have a fitted effect of over 60% in size; further: potency means the concentration at half of the fitted maximal effect
[13] = qHTS assay to identify small molecule antagonists of the androgen receptor (AR) signaling pathway - cell viability counter screen (AID 743033; further: nearly all actives have a fitted effect of over 45% in size; further: potency means the concentration at half of the fitted maximal effect)
[14] = qHTS assay to identify small molecule antagonists of the androgen receptor (AR) signaling pathway using the MDA cell line - cell viability counter screen (AID 743041; further: nearly all actives have a fitted effect of over 45% in size; further: potency means the concentration at half of the fitted maximal effect)
Outline: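 qHTS viability read-out; MDA-kb2 AR-luc; R1881-stimulated; 16 h exposure at 37C, 0% CO2; CellTiter-Fluor, 30 min; fluorescence intensity.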

[15] = target: Androgen receptor (Homo sapiens) (UniProt P10275); assay: qHTS assay to identify small molecule agonists of the androgen receptor (AR) signaling pathway using the MDA cell line (AID 743040; further: nearly all actives have a fitted effect of over 20% in size)
Chain of Androgen receptor (Homo sapiens) (P10275 whole entry, looked up): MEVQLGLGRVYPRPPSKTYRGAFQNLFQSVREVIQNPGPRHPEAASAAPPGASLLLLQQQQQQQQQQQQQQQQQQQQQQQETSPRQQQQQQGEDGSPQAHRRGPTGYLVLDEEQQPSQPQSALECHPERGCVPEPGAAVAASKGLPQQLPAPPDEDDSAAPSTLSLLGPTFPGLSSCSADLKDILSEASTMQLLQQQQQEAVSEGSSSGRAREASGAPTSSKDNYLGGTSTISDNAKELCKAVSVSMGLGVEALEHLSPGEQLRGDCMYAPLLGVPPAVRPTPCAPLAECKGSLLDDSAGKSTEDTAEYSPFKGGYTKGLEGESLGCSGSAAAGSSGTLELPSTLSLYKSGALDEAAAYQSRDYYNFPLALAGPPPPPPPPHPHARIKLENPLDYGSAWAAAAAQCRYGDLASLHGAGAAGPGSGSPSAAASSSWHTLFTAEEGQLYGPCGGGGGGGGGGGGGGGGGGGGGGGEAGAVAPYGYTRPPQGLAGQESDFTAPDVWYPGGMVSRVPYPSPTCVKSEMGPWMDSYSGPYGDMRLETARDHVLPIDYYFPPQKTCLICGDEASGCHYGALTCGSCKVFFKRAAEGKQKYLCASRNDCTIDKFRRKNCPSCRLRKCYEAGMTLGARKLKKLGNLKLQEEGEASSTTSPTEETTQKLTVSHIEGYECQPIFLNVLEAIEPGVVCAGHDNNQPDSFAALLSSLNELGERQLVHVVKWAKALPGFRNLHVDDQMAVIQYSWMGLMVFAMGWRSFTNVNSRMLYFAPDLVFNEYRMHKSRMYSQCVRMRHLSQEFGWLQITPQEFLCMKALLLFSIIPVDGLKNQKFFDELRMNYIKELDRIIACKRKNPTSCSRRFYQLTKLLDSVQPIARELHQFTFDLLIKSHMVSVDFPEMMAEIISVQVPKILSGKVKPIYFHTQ
Outline: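 Agonist activity is measured as luciferase luminescence in human MDA-kb2 cells whose MMTV reporter responds to both AR and GR. Compounds in DMSO incubate 16 h at 37C, 0% CO2, and ONE-Glo is read after 30 min.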

[16] = target: Androgen receptor (Homo sapiens) (UniProt P10275); assay: qHTS assay to identify small molecule antagonists of the androgen receptor (AR) signaling pathway using the MDA cell line (AID 743042; further: potency means the concentration at half of the fitted maximal effect; nearly all actives have a fitted effect of over 55% in size)
Outline: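 MDA-kb2 cells (human breast carcinoma, stably carrying an MMTV-luciferase reporter responsive to AR and GR) were plated at 3,000 cells/well and preincubated 5 hr at 37C, then given compound plus R1881 agonist for 16 h. ONE-Glo luminescence was read.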

Measured: Potency

O=P(O)(O)OC[C@H](O)CO
inactive: [1] | [2] | [3] | [4] | [5] | [6] | [7] | [8] | [9] | [10] | [11] | [12] | [13] | [14]

CCCC(=O)O[C@]1(C(=O)COC(=O)CC)[C@@H](C)C[C@H]2[C@@H]3CCC4=CC(=O)C=C[C@]4(C)[C@@]3(F)[C@@H](O)C[C@@]21C
inactive: [1] | [2] | [3] | [4] | [5] | [6] | [7] | [8] | [9] | [13] | [14]
active: [10] 29.8 µM | [11] 29.8 µM | [12] 26.6 µM

CNC[C@@H]1CC[C@@H](N)[C@@H](O[C@H]2[C@H](O)[C@@H](O[C@H]3OC[C@](C)(O)[C@H](NC)[C@H]3O)[C@H](N)C[C@@H]2N)O1
inactive: [1] | [2] | [3] | [4] | [5] | [6] | [7] | [8] | [9] | [10] | [11] | [12] | [13] | [14]

NC(N)=NCC1COc2ccccc2O1 (stereo not drawn)
inactive: [1] | [2] | [3] | [4] | [5] | [6] | [7] | [8] | [9] | [10] | [11] | [12] | [13] | [14]

CC(O)[C@@H]1NC(=O)[C@H](Cc2ccccc2)NC(=O)[C@H](C(C)O)NC(=O)[C@H](CCCCN)NC(=O)[C@H](Cc2c[nH]c3ccccc23)NC(=O)[C@H](Cc2ccccc2)NC(=O)[C@H](Cc2ccccc2)NC(=O)[C@H](CC(N)=O)NC(=O)[C@H](CCCCN)NC(=O)[C@@H](NC(=O)CNC(=O)[C@H](C)N)CSSC[C@@H](C(=O)O)NC(=O)[C@H](CO)NC1=O (stereo partly drawn)
inactive: [1] | [2] | [3] | [4] | [5] | [6] | [7] | [8] | [9] | [10] | [11] | [12] | [13] | [14]

c1cnc2cc3c(cc2n1)[C@@H]1CNC[C@H]3C1
inactive: [1] | [2] | [3] | [4] | [5] | [6] | [7] | [8] | [9] | [10] | [11] | [12] | [13] | [14]

O=P(O)(O)OC[C@H]1O[C@](O)(COP(=O)(O)O)[C@@H](O)[C@@H]1O
inactive: [1] | [2] | [3] | [4] | [5] | [6] | [7] | [8] | [9] | [10] | [11] | [12] | [13] | [14]

CN1[C@@H]2CCC[C@H]1CC(NC(=O)c1nn(C)c3ccccc13)C2 (stereo partly drawn)
inactive: [1] | [2] | [3] | [4] | [5] | [6] | [7] | [8] | [9] | [10] | [11] | [12] | [13] | [14]

CCNC(=O)[C@@H]1CCCN1C(=O)[C@H](CCCN=C(N)N)NC(=O)[C@H](CC(C)C)NC(=O)[C@@H](Cc1c[nH]c2ccccc12)NC(=O)[C@H](Cc1ccc(O)cc1)NC(=O)[C@H](CO)NC(=O)[C@H](Cc1c[nH]c2ccccc12)NC(=O)[C@H](Cc1cnc[nH]1)NC(=O)[C@@H]1CCC(=O)N1
inactive: [1] | [2] | [3] | [4] | [5] | [6] | [7] | [8]
active: [9] 19 µM | [10] 0.841 µM | [11] 1.19 µM | [12] 1.06 µM | [13] 23.9 µM | [14] 11.9 µM

Cc1c(Cl)cccc1Nc1ncccc1C(=O)O
inactive: [1] | [2] | [3] | [4] | [5] | [6] | [7] | [8] | [9] | [10] | [11] | [12] | [13] | [14]

CC[C@@H]1/C=C(\C)C[C@H](C)C[C@H](OC)[C@H]2O[C@@](O)(C(=O)C(=O)N3CCCC[C@H]3C(=O)O[C@H](/C(C)=C/[C@@H]3CC[C@@H](Cl)[C@H](OC)C3)[C@H](C)[C@@H](O)CC1=O)[C@H](C)C[C@@H]2OC
inactive: [1] | [2] | [3] | [4] | [5] | [6] | [7] | [8] | [9] | [10] | [11] | [12] | [13] | [14]

O=C(O)[C@H]1/C(=C/CO)O[C@@H]2CC(=O)N21
inactive: [1] | [2] | [3] | [4] | [5] | [6] | [7] | [8] | [9] | [10] | [11] | [12] | [13] | [14]

COc1ccc(C2NC(=S)N3C(c4ccc(OC)c(OC)c4)NC(=S)N23)cc1OC (stereo not drawn)
inactive: [1] | [2] | [3] | [4] | [5] | [6] | [7] | [8] | [9] | [15]
active: [10] 0.0067 µM | [11] 0.0106 µM | [12] 0.0106 µM | [13] 0.239 µM | [14] 0.15 µM | [16] 0.075 µM

O=C(CCCN1CCC(C(=O)c2ccc(F)cc2)CC1)c1ccc(F)cc1
inactive: [1] | [2] | [3] | [4] | [5] | [6] | [7] | [8] | [9] | [13] | [14]
active: [10] 8.41 µM | [11] 3.76 µM | [12] 7.5 µM
